Screens from PubChem.
An excerpt weighted towards active compounds, which were near 4.6% of everything screened.
Marburg entry inh = Marburg virus entry inhibition. Marburg virus pseudotyped entry inhibition, cell reporter. Potency, µM (top dose mostly 37.8 µM), inactives show top-dose activity change, negative = inhibition, hits mostly inhibitors. actives 1.8% (n = 300,000); calls by dose curve; tested in HEK293 cells; note: % is set by controls: 0 for no effect and ±100 for the full control effect
Lassa entry inh = blocks Lassa virus binding to or entry into cells; actives 1.2% (n = 300,000); Lassa virus pseudotype entry inhibition, cell reporter; Potency, µM (titrated, usually from 37.9 µM), for the others: at the highest dose activity change, negative = inhibition, usual class: inhibitors; calls by dose curve; tested in HEK293 cells; note: % is set by controls: 0 for no effect and ±100 for the full control effect; nearly all actives have a fitted effect of over 50% in size
Vaccinia mCherry = inhibitors of vaccinia virus infection (mCherry reporter signal); Vaccinia virus mCherry reporter infection, fluorescence; Potency, µM (titrated, usually from 36.5 µM), inactives show at the top dose activity change, negative = inhibition, hits mostly inhibitors; actives 0.63% (n = 310,000); calls by dose curve; tested in A549 cells; note: % is set by controls: 0 for no effect and ±100 for the full control effect; nearly all actives have a fitted effect of over 35% in size
Vaccinia Venus = inhibitors of vaccinia virus (Venus reporter); Vaccinia virus Venus reporter expression, fluorescence; Potency, µM (highest dose often 36.5 µM), without a hit: at the highest dose activity change, negative = inhibition, usual class: inhibitors; actives 0.46% (n = 330,000); calls by dose curve; tested in A549 cells; note: % is set by controls: 0 for no effect and ±100 for the full control effect; nearly all actives have a fitted effect of over 30% in size
HCV inhibitor = inhibitors of hepatitis C virus infection; AID 651820; actives 3.4% (n = 340,000); Potency, µM (titrated, usually from 41.8 µM), for inactives: top-dose activity change, negative = inhibition, most hits filed as inhibitors; Huh7.5.1 HCVcc-Cre infection, luciferase reporter, 44 h; note: % is set by controls: 0 for no effect and ±100 for the full control effect
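HCVcc-Cre virus at an moi near 0.5 was added right after compound to cells cultured 4 h from seeding (1,000 cells/well). Luciferase activity was determined 44 h later, 15 min after substrate addition at RT.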
HCV confirm = HCV inhibition, cherry-pick confirmation | actives 78% (n = 640) | Potency, µM (series often up to 41.8 µM), for inactives: at the highest dose activity, negative = inhibition, actives largely listed as inhibitors | HCVcc-Cre infectious virus cell assay, luciferase, inhibition | shares compounds with HCV inhibitor; note: nearly all actives have a fitted effect of over 80% in size
HCV host tox = host cell cytotoxicity counter-screen for HCV inhibitors. shares compounds with HCV inhibitor. HCV host cell line cytotoxicity counterscreen. Potency, µM (titrated, usually from 41.8 µM), inactives show at the top dose activity change, negative = cytotoxicity, hits mostly inhibitors. AID 720576. actives 22% (n = 640);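 note: 44 h compound exposure; % is set by controls: 0 for no effect and ±100 for the full control effect; nearly all actives have a fitted effect of over 55% in size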
The depositor's hits bear a star; i = inactive; u = inconclusive; x = no result given; ! = a repeat was not active; [ ] = another dose, or the depositor's remark. Unless noted, calls come from the whole dose curve; as a rule, active = well fitted curve in the direction sought with a large enough effect; inconclusive = small, poorly fitted or top-dose-only effect, or another doubt; inactive = no such curve, though single readings can be large; an effect the other way counts as inactive or inconclusive. Potency is the fitted concentration of half-maximal effect.

SMILES	Marburg entry inh	Lassa entry inh	Vaccinia mCherry	Vaccinia Venus	HCV inhibitor	HCV confirm	HCV host tox
Cc1cc(C)c2nc(NNC(=O)c3ccc(S(=O)(=O)N4CCc5ccccc5C4)cc3)sc2c1	u	16.4µM*	15.8µM*	u	4.47µM*	3.53µM*	u
Cc1ccc(C(=O)c2cc([N+](=O)[O-])ccc2N2CCCCC2)c(C)c1	u	u	u	u	u	u	-39.3%
Cn1c(SCC(=O)Nc2ccccc2F)nc2c(c1=O)SCC2	-24.3%	1.3%	-17.8%	-21.0%	6.31µM*	22.3µM*	-22.5%
Cc1cc(Nc2ccccc2Cl)nc(-c2ccccc2O)n1	u	-18.5%[46.1 µM]	-14.7%	-18.6%	u	x	x
CCOC(=O)c1cc(C#N)c(N2CCNCC2)nc1C(F)(F)F	13.1%[46.1 µM]	13.4%[46.1 µM]	5.9%	0.0%	u	x	x
Oc1ccc(Br)cc1-c1ccn[nH]1	u	9.1%	u	-25.5%	u	-27.6%	-19.7%
c1ccc(-c2cccc(-c3ccccn3)n2)nc1	2.06µM*	2.06µM*	x	x	5.62µM*	3.53µM*	3.53µM*
CC(C)(c1cc(Cl)c(O)c(CN2CCOCC2)c1)c1cc(Cl)c(O)c(CN2CCOCC2)c1	u	u	-20.0%	4.1%	3.16µM*	6.28µM*	45.0%
CNC(=S)N(CCc1c(C)[nH]c2ccc(C)cc12)Cc1ccco1	-40.3%	-32.5%	i	-12.8%	u	x	x
CCN(C[C@H]1N[C@@](Cc2ccccc2)(C(=O)OC)[C@H]2C(=O)N(Cc3ccccc3)C(=O)[C@@H]12)S(=O)(=O)c1ccc(C(F)(F)F)cc1	x	x	-12.3%	-8.2%	7.08µM*	u	50.6%
Cc1cc2c(=O)n(Cc3ccco3)c(SCC(=O)NCc3ccco3)nc2s1	-0.5%	0.4%	-19.6%	-13.8%	3.55µM*	2.8µM*	35.8%
CCOc1ccccc1C(=O)Nc1cccc2ccc(C)nc12	16.7%[46.1 µM]	0.4%[46.1 µM]	-29.5%	-19.6%	x	x	x
CC(C)(C)NC[C@H](O)c1ccccc1Cl	15.5%	x	x	x	x	x	x
COc1ccc(C(=O)C2CCCN(Cc3cccn3-c3cccnc3)C2)cc1OC (configuration not stated)	-0.7%[46.1 µM]	14.0%	-11.4%	5.3%	-18.1%	x	x
O=C(NCc1ccccc1)C1=C[C@H](c2csc3ccccc23)C[C@H](OCc2ccc(CO)cc2)O1	x	x	-23.6%	u	u	x	x
C/C(=N\NC(N)=S)c1ccccc1	x	x	x	x	-14.3%	x	x
O=C(c1cc2nc(-c3ccccc3)cc(C(F)(F)F)n2n1)N1CCOCC1	0.3%	u	x	x	u	x	x
O=C(CC1Oc2ccccc2NC1=O)NCc1ccccc1 (configuration not stated)	x	x	i	-1.8%	-14.0%	x	x
CCOC(=O)c1c(C)[nH]c(C)c1S(=O)(=O)N1CCC(C(=O)N2CCN(c3cccc(C)c3C)CC2)CC1	x	-29.6%[46.1 µM]	u	u	x	x	x
O=C(Cc1ccccc1)NC1CCN(Cc2ccccc2)CC1	-9.2%[46.1 µM]	-2.7%	-8.7%	-8.9%	-20.7%	x	x
CC(C)(C)NC(=O)CN1CCCN(C(=O)COc2ccc(Cl)c3ccccc23)CC1	-2.0%	u	u	-12.8%	-14.1%	x	x
Cc1cccc(C(=O)N=c2c(C#N)cc3c(=O)n4cccc(C)c4nc3n2Cc2ccco2)c1	14.1µM*!	2.7%	-11.1%	-12.1%	5.62µM*	3.96µM*	0.4%
COc1ccc(Cl)cc1NC(=O)C(C)OC(=O)C1=NNC(=O)CC1 (configuration not stated)	x	x	x	x	u	u	-13.8%
S=C(Nc1ccc2nsnc2c1)N1CCCCC1	3.6%	15.7%	i	-5.7%	7.0%	x	x
Cc1sc2nc(SCC(=O)c3cccs3)n(Cc3ccco3)c(=O)c2c1C	-13.3%	u	x	x	1.9%	u	2.8µM*
SMILES	Marburg entry inh	Lassa entry inh	Vaccinia mCherry	Vaccinia Venus	HCV inhibitor	HCV confirm	HCV host tox
CCC(=N[C@H](CC)CO)C1=C(O)CC(C)(C)CC1=O	7.1%	x	x	x	x	x	x
CCn1c(SC)nnc1-c1sc2cc(Cl)ccc2c1Cl	-22.9%	19.9%	x	-27.7%	5.62µM*	-32.2%	-15.1%
O=C(CN1C2=NCCN2c2ccccc21)C12CC3CC(CC(C3)C1)C2	u	u	x	u	u	28µM*	10.7%
COc1ccc(OC)c(-c2cc(Cl)c3c(c2)CC(CNC(=O)c2coc4c2C(=O)CCC4)O3)c1 (configuration not stated)	x	x	-9.7%	3.4%	x	x	x
Cc1ccc(Cn2c(SCC(=O)NCc3ccco3)nc3ccsc3c2=O)cc1	u	-2.1%	x	x	4.47µM*	11.2µM*	16.4%
CC(C)(C)OC(=O)[C@H](Cc1ccccc1)NC(=O)c1[nH]cnc1C(=O)N[C@@H](Cc1ccccc1)C(=O)OCc1ccccc1	x	x	-3.3%	-23.9%	6.9%	x	x
Cc1cc(Nc2cccc(F)c2)nc(-c2ccccc2O)n1	u	0.4%	u	u	4.47µM*	7.91µM*	-2.2%
CCC(=O)N1CCN(c2ccc(NC(=O)c3ccc([N+](=O)[O-])o3)cc2)CC1	-37.5%[46.1 µM]	u	u	u	u	x	x
CCOC(=O)C1(CCc2ccccc2)CCN(Cc2csc(C(C)=O)c2)CC1	u	-14.2%	-25.9%	u	6.31µM*	14.1µM*	u
O=C(NCCc1c[nH]c2ccccc12)c1cccc(S(=O)(=O)Nc2ccccc2Cl)c1	-1.1%	-10.0%	u	-22.5%	8.6%	x	x
O=C(Cn1ncc2c3ccccc3n(Cc3cccc(Cl)c3)c2c1=O)N1CCCCC1	u	-28.3%[46.1 µM]	-18.1%	-12.3%	x	x	x
O=C(NCc1ccco1)c1ccc2c(c1)N(Cc1c(F)cccc1Cl)C(=O)c1ccccc1S2	u	u	-21.5%	-19.7%	x	x	x
CCCCNC(=O)CSc1nc2cc3c(cc2c(=O)n1Cc1ccco1)OCO3	-26.7%	-5.6%	-0.8%	5.3%	u	14.1µM*	-2.6%
COc1ccc(-c2csc(NC(=O)C3CSC4(C)CCC(=O)N34)n2)c(OC)c1 (configuration not stated)	-25.5%	u	u	u	8.91µM*	28µM*	-14.8%
COc1ccc(NC(=S)N2CCCC(c3nc4ccc(C)cc4[nH]3)C2)cc1 (configuration not stated)	-21.6%	u	x	x	5.01µM*	0.0353µM*	10.1%
COC(=O)c1c(NC(=O)Cc2cccs2)sc2c1CCCC2	u	u	i	-28.0%	5.01µM*	12.5µM*	u
N#C/C(=C\Nc1ccc2cn[nH]c2c1)c1nc(-c2ccccc2)cs1	u	u	i	-13.4%	0.891µM*	3.15µM*	-54.2%
COc1ccc(CCC(C)NC(=O)Cc2ccc(OC)c(OC)c2)c(OC)c1 (configuration not stated)	x	x	x	x	7.08µM*	11.2µM*	u
